# Measured values published in the supplement of paper PMC11219838.
# A number with no mark means an inactive call.
# Tested on: Caenorhabditis elegans L1 (N2)
# Test: survival and reproduction score of C. elegans L1 (0: 0-10 living worms, 1: 11-20, 2: 21-50, 3: >50, 4: overgrown) (score 0-4); higher = more worms, less nematicidal, active = 1 or less; extreme values may be limits of the assay
# Conditions: 60 µM; 6 days; temperature: 20 °C
# Method in brief: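 About 20 synchronized C. elegans N2 L1s were added per 96-well well with E. coli HB101 in liquid NGM, and compound was pinned to 60 µM final (0.6% v/v DMSO). Sealed plates were shaken at 200 rpm for 6 days at 20 °C. Survival and reproduction were scored under a dissection microscope as an ordinal score of living worms per well. The scale ran 0 (0–10 worms) to 4 (overgrown, starved), and two biological replicates were averaged.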
row,Compound,survival and reproduction score
1,O=C(NC1CCCCC1)c1ccccc1-c1nc(-c2ccc(F)cc2)no1,4
2,Clc1ccc(-c2noc(-c3ccccc3Cl)n2)cc1,3
3,Clc1ccc(CSc2nnc(-c3ccccc3Cl)o2)cc1,4
4,Cc1ccccc1-c1noc(CSc2nc3ccccc3[nH]2)n1,4
5,Cc1ccc(-c2nnc(SCc3ccc(Br)cc3)o2)cc1,4
6,CC(=O)Nc1ccc(-c2nc(-c3ccccc3)no2)cc1,4
7,Clc1ccccc1-c1noc(-c2ccncc2)n1,4
8,Cc1ccccc1OCc1nc(-c2ccccc2)no1,4
9,Cn1c(SCc2cccc(F)c2)nnc1-c1ccco1,4
10,Cc1ccccc1-c1nc(-c2cccc(NC(=O)c3cccs3)c2)no1,4
11,COc1ccccc1-c1nnc(SCc2ccccc2C#N)o1,4
12,COc1cccc(NC(=O)c2ccccc2-c2nc(-c3ccccc3Cl)no2)c1,4
13,Cc1cc(OCc2nc(-c3ccccc3)no2)ccc1Cl,4
14,Fc1cccc(Cl)c1CSc1nnc(-c2ccccc2Cl)o1,4
15,O=C(c1ccccc1-c1nc(-c2ccc(F)cc2)no1)N1CCCC1,4
16,CSc1ccccc1-c1nc(-c2cccnc2)no1,4
17,COc1ccc(Cl)cc1-c1noc(-c2ccccc2C)n1,4
18,O=C(CSc1nnc(-c2ccc(Br)cc2)o1)Nc1cccc2ccccc12,4
19,COc1ccccc1OCc1nc(-c2ccc(Br)cc2)no1,4
20,Cc1cc(OCc2nc(-c3ccc(NC(=O)c4ccc5c(c4)OCO5)cc3)no2)ccc1Cl,4

row,Compound,survival and reproduction score
1,Cc1ccc(SC(C)c2nc(-c3ccncc3)no2)cc1 (centres undefined),4
2,COc1ccc(-c2noc(-c3ccccc3Cl)n2)cc1,4
3,Cc1cccc(-c2noc(COc3ccc(Cl)cc3)n2)c1,4
4,O=C(CSc1nnc(-c2ccccc2)o1)Nc1cccc(Br)c1,4
5,Clc1ccc(-c2noc(COc3ccccc3Cl)n2)cc1,4
6,COc1ccc(-c2noc(COc3ccc(C)cc3Br)n2)cc1,4
7,Cc1ccccc1-c1nc(-c2ccc3c(c2)OCO3)no1,2.5
8,Brc1cccc(-c2nc(-c3ccccc3)no2)c1,0 (active)
9,Clc1ccccc1-c1nc(-c2ccc3c(c2)OCO3)no1,4
10,Cc1ccc(-c2nnc(SCC(=O)Nc3cc(C)ccc3C)o2)cc1,4
11,COc1ccc(-c2nnc(SCc3c(Cl)cccc3Cl)o2)cc1,4
12,Cc1ccc(-c2noc(COc3ccccc3C)n2)cc1,4
13,COc1ccc(-c2noc(-c3ccc(Cl)cc3Cl)n2)cc1,4
14,COc1ccc(Cl)cc1-c1nnc(SCC(=O)Nc2nccs2)o1,4
15,N#Cc1ccc(OCc2nc(-c3ccc(Br)o3)no2)cc1,4
16,Brc1ccc(-c2nnc(-c3cccs3)o2)o1,0 (active)
17,CC(C)(C)c1ccc(-c2noc(COc3ccccc3)n2)cc1,4
18,COc1ccc(-c2nnc(SCC(=O)Nc3c(F)cc(F)cc3Br)o2)cc1,4
19,Cc1ccc(C(=O)Nc2ccccc2-c2nc(-c3cccnc3)no2)cc1C,4
